Measured values published in ChEMBL document CHEMBL1157539, “Thousands of chemical starting points for antimalarial lead identification” (Nature, 2010).

test system: HepG2; assay: GSK_TCMDC: Percent inhibition of human HepG2 cell line. Test compounds present at 10uM.; assay type: functional

Row | Compound | Inhibition
1 | Cl.Clc1cccnc1N1CCN(c2ncccc2Cl)CC1 | 2%
2 | COCn1ncc2cc(-c3cccc(NC(=O)c4csc(NC(C)=O)n4)c3)ccc21 | 0%
3 | Cl.N#Cc1ccc(-c2ccc3nc(N4CCCN(C5CCC5)CC4)ccc3c2)cc1 | 36%
4 | Cc1ccc2c(OCCN3CCC(Cc4cc5c(cc4F)OCC(=O)N5)CC3)cc(F)cc2n1.Cl | 27%
5 | CS(=O)(=O)NCCCNCc1cccc(-c2cccc(-c3nc4cc(F)ccc4[nH]3)c2)c1.O=C(O)C(F)(F)F | 4%
6 | COCCn1c(SC(C)C(=O)Nc2cc(C(F)(F)F)ccc2Cl)nc2ccccc2c1=O (stereo not given) | 8%
7 | Cl.N=C(N)c1ccc(-c2cc3ccc(C(=N)N)cc3[nH]2)cc1 | 18%
8 | c1ccc2cc3c(NCCN4CCOCC4)ccnc3cc2c1 | 0%
9 | COc1ccc(OC)c(Cc2cnc3nc(N)[nH]c(=O)c3c2C)c1 | 62%
10 | CS(=O)(=O)c1ccccc1CNC(=O)c1cccc(-c2ccc(-c3nc4cc(C(F)(F)F)ccc4[nH]3)cc2)c1 | 86%
11 | Nc1ccc2[nH]cc(C3CCN(CCC4CCN(C(=O)/C=C/c5ccc(Cl)c(Cl)c5)CC4)CC3)c2n1 | 27%
12 | CN(C)CCOc1ccnc2ccc(NC(=O)Cc3ccc(-c4ccncc4)c4ccccc34)cc12 | 10%
13 | CC(CN1CCN(C)CC1)C(=O)Nc1cccc(-c2ccc(-c3nc4cc(F)ccc4[nH]3)cc2)c1 (stereo not given) | 10%
14 | CN1CCC(NCc2ccc(-c3ccc(S(=O)(=O)NCc4ccccc4)cc3)cc2)CC1.O=C(O)C(F)(F)F | 40%
15 | COc1ccc(C2CCN(CCN3CCC(NC(=O)c4cccc(-c5ccncc5)c4)CC3)CC2)c(OC)c1 | 7%
16 | CN1CCN(c2ccnc3ccc(NC(=O)Cc4ccc(-c5ccncc5)c5ccccc45)cc23)CC1 | 32%
17 | CN(CCN)Cc1cccc(-c2cccc(-c3nc4cc(F)ccc4[nH]3)c2)c1.O=C(O)C(F)(F)F | 20%
18 | CCCCCc1cnc2nc(N)nc(N)c2c1C.Cl | 64%
19 | OC(CN(Cc1ccccc1)Cc1ccccc1)Cn1c2ccc(Cl)cc2c2cc(Cl)ccc21 (stereo not given) | 5%
20 | COc1ccc2nccc(N/N=C/c3ccccc3[N+](=O)[O-])c2c1 | 67%

Row | Compound | Inhibition
21 | Cc1n[nH]c2ccc(-c3cc(OC[C@@H](N)Cc4ccccc4)cnc3-c3ccc(OCc4cccc(F)c4)cc3)cc12.O=C(O)C(F)(F)F | 97%
22 | CC1CN(Cc2cccc(-c3ccc(-c4nc5cc(F)ccc5[nH]4)cc3)c2)CC(C)O1.O=C(O)C(F)(F)F (stereo not given) | 45%
23 | CS(=O)(=O)Nc1cccc(-c2cnc3[nH]cc(-c4ccc(CCC(=O)O)cc4)c3c2)c1 | 7%
24 | O=C(CC1CCCC1)Nc1ccc2c(c1)CCC2 | 0%
25 | O=C(Nc1ccc(-c2ccc(-c3nc4cc(C(F)(F)F)ccc4[nH]3)s2)cc1)c1ccoc1 | 9%
26 | COc1cc2nc(N3CCC(CNC(=O)c4ccc(-c5ccc(O)cc5)cc4)CC3)nc(N)c2cc1OC.O=C(O)C(F)(F)F | 34%
27 | Cl.O=C(/C=C/c1cccc(Cl)c1)Nc1ccc2nc(CN3CCCC3)ccc2c1 | 47%
28 | OC(CNCc1ccccc1OCc1ccccc1)c1cccc(I)c1 (stereo not given) | 2%
29 | COC(=O)CCCCOc1cc(Cc2cnc(N)nc2N)cc(OC)c1OC | 0%
30 | Cc1ccc2nc(C)cc(N/N=C/c3ccccc3[N+](=O)[O-])c2c1 | 5%
31 | CCCCCCOc1ccc(C(=O)NCCC2CCN(CCCCCNC(=O)C=Cc3ccc(Cl)c(Cl)c3)CC2)cc1 | 13%
32 | CC(C)c1ccc(NC(=O)c2cccc(CN3CCCN(CC4CCCCC4)CC3)c2)cc1.O=C(O)C(F)(F)F | 62%
33 | Cc1cccc2nc(-c3ccc(-c4ccc(NC(=O)NC5CC5c5ccccc5)cc4)cc3)[nH]c12 (stereo not given) | 28%
34 | O=C(NCCc1ccc(Cl)c(Cl)c1)[C@@H]1CCCN1C(=O)c1ccc(O)c(-c2cccc(C(F)(F)F)c2)c1 | 0%
35 | CN1CCC(N2CCC(Oc3cccc(C(=O)NCCCC4CCCC4)c3)CC2)CC1 | 41%
36 | CN(Cc1cccc(F)c1)C1CCN(c2cc(NC(=O)c3ccc(F)cc3)ccn2)CC1.O=C(O)C(F)(F)F | 0%
37 | c1ccc(Oc2ccc(Nc3ccnc4cc(-c5ccc(CNCCN6CCOCC6)o5)ccc34)cc2)nc1 | 0%
38 | CCN(CC)CCNC(=O)c1ccc(NC(=O)c2cc3c(C)nn(-c4ccc(Cl)cc4)c3s2)cc1.Cl | 24%
39 | Cl.N=C(N)c1cccc(OCCCOc2cccc(NC(=O)Nc3ccc([N+](=O)[O-])cc3)c2)c1 | 16%
40 | CN(C)c1ccc(-c2cscc2C(=O)NC2CCCN(Cc3cccnc3)C2)cc1.O=C(O)C(F)(F)F (stereo not given) | 5%
